Measurements from PubChem BioAssay AID1345083 (National Center for Advancing Translational Sciences (NCATS), 2018).
In all, about 94,000 compounds went through this assay and about 6,200 (6.6%) were called active. Inconclusive results (about 31%) are left out. Shown is part of a subset that was picked to be rich in actives. Values without a mark were called inactive. The call rests on the fitted dose curve; in most records, active means well fitted inhibition curve with a large enough effect; inconclusive means small, poorly fitted or top-dose-only effect; inactive means flat fitted curve, though single readings scatter.

assay: Cytotoxic Profiling in HEK 293 Cell Line of Diverse Libraries Using Quantitative High-Throughput Screening; settings: HEK 293 viability, ATP luminescence (CellTiter-Glo), 48-72 h; series mostly up to 115 µM; activity change, negative = cytotoxicity: at the top concentration; further: nearly all actives have a fitted effect of over 60% in size
Procedure, shortened: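 HEK 293 seeded at 250 cells/well receive compound via pintool. After 48 or 72 hr at 37 degree Celsius, 5% CO2 and 95% humidity, CellTiter-Glo is dispensed and luminescence read following 10 min at room temperature.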
On the % scale 0 is the no-effect control and ±100 the full control effect; potency means the concentration at half of the fitted maximal effect.

Point of comparison: `Cc1ccc(OCC(=O)NCc2cccnc2N2CCOCC2)cc1`, “activity change, negative = cytotoxicity” value -16.7%. Against it:
- O=C(Cn1c(=O)oc2ccccc21)NC1CCc2nn(CC3CC3)c(=O)n2CC1 (stereo not drawn) — higher, -3.93%
- Cc1cc(=O)n(CC(=O)Nc2cccc(Cl)c2C)c(N2CCc3ccccc3C2)n1 — higher, 1.27%
- CNC(=O)c1cc(C)nc2onc(C3CCCN3C(=O)c3ccccc3OC)c12 (stereo not drawn) — higher, 0.24%
- COc1ccc(CCNC(=O)C2CC(=O)N(c3n[nH]c4cccc(F)c34)C2)cc1 (stereo not drawn) — higher, 8.78%
- COc1cccc(-c2cn(C3CCN(C(=O)c4ccc(Cl)cc4)CC3)c(=O)[nH]2)c1 — lower, -23.2%
- C=CCCCC(=O)Nc1ccc(NC(=O)C(C)(C)C)c(OC)c1 — higher, -9.37%
- O=C(NCc1cc2n(n1)CCCN(C1CCCCC1)C2)c1cccc(F)c1 — higher, 0.948%
- CCNC(=O)C1(CCO)CCN(c2ncccn2)C1 (stereo not drawn) — higher, -4.15%
- O=C(NCc1ccc(Cl)nc1)c1cn2c(n1)CN([S+](=O)([O-])c1cccc(C(F)(F)F)c1)CC2 — lower, -16.9%
- CC(=O)N1CCC2(CC1)CN(C(=O)Cc1cccc(Cl)c1)CCO2 — higher, 0.172%
- O=C(Cn1nc2n(c1=O)CCCCC2)N1CCc2ccccc21 — higher, 12.5%
- CCOCC(=O)Nc1nn(-c2cccc(F)c2)c2cccc(N3CCOC3=O)c12 — lower, -23.7%
- O=C(NCc1ccncc1)C1CCN(C(=O)N2CC3CC(C2)[C@H]2CCCC(=O)N2C3)CC1 (stereo partly drawn) — higher, 6.44%
- O=C(Nc1ccccc1Br)N1CCC2(CC1)SCC(=O)N2Cc1ccco1 — lower, -26.1%
- CNC(=O)[C@@H]1CN(C(=O)Cn2c(=O)oc3ccccc32)C[C@H]1c1nc(C)no1 — higher, -8.64%
- O=C(NCCc1ccccc1)N1CCCCCC1CN1CCOCC1 (stereo not drawn) — higher, 1.18%
- CCc1nc2c(c(-c3ccc(OC)cc3)n1)CCN(CC1CCCCC1)CC2 — lower, -20.6%
- CN1C(=O)[C@H]2CN(Cc3ccccc3Cl)C[C@H]2C1=O — higher, -5.39%
- c1coc(-c2ccnc3nc(C4CC4)nn23)c1 — higher, -5.45%
- Cc1noc(C)c1[S+](=O)([O-])N1CCn2c(nnc2-c2ccccc2)C1 — lower, -23.3%
- Cc1noc(C)c1[S+](=O)([O-])N1CC(Oc2ccc(F)c(F)c2)C1 — higher, -8.54%
- CCCN1C(=O)C(CC(=O)NC2CCCC2)Sc2ncccc21 (stereo not drawn) — higher, 9.1%
- CCn1ncc(N2CCC(NC(=O)C(C)c3ccccc3)CC2)cc1=O (stereo not drawn) — higher, -2.7%
- CN1[C@@H](CCC(=O)N2CCN(c3ccccn3)CC2)CNC(=O)[C@@H]2[C@H]1CCN2Cc1csnn1 — higher, 1.42%
- CN(Cc1cccnc1)C1CN(C(=O)c2ccnn2C)C1 — higher, -5.32%
- CN(CC1CCOC1)C(=O)c1ccccc1Br (stereo not drawn) — higher, -14.7%
- O=C(c1ccc(C(F)(F)F)cc1)N1CCC2(C1)C(=NC1CCCC1)NC(=O)N2c1cccnc1 (stereo not drawn) — higher, 4.18%
- CN(CC1(C)CCOCC1)S(=O)(=O)C1CC1 — higher, -3.58%
- O=C(N[C@@H]1C[C@H](Cn2cc(-c3cccnc3)nn2)[C@@H](O)[C@H]1O)c1ccccc1 — higher, 4.8%
- O=c1[nH]c(N2CCOCC2)nc2c1CCN(Cc1cccc(F)c1)CC2 — higher, -0.181%
- O=C1CCC2(CCCN(C(=O)c3ccc(F)cc3)C2)CN1CCc1cnc[nH]1 (stereo not drawn) — higher, -7.95%
- CC(C)CN1CC2(CCN(C(=O)c3conc3-c3ccccc3)CC2)CC1=O — higher, 3.69%
- CC(C)S(=O)(=O)N1CCC(c2nnc3n2CCNC3)CC1 — lower, -23.8%
- O=C(C1C2C(=O)N(C3CCCCCC3)C[C@@]23C=C[C@@H]1O3)N1CCS(=O)(=O)CC1 (stereo partly drawn) — higher, -13.7%
- COCCN1CCOC[C@H]2CCN(C(=O)c3sc(C)nc3C)C[C@H]21 — higher, 8.08%
- CNC(=O)[C@@H]1CN(Cc2cccc(OC)c2)C[C@H]1CO — higher, -2.57%
- COc1cccc(CN2CC[C@@](C)(O)[C@H](N3CCCC3)C2)c1 — higher, -1.62%
- COC(=O)C1=C(C)N=C2SC=C(CC(=O)NCc3ccco3)N2C1c1cccc(F)c1 (stereo not drawn) — lower, -28.9%
- CCCNC(=O)N1CCCC1c1nc(C2CCOCC2)no1 (stereo not drawn) — higher, -1.86%
- Cn1nccc1C(=O)N1CCCCCNC(=O)[C@@H]2CCC[C@@H]21 — higher, 1.85%
- O=C(c1cccc(F)c1)N1CCCC(c2nccn2Cc2cscn2)C1 (stereo not drawn) — higher, -9.43%
- Cc1ccc(C(=O)N2C[C@H]3CN(C4CCOCC4)C[C@@]3(C(=O)O)C2)cc1 — higher, -3.71%
- O=C(C1CCN([S+](=O)([O-])c2cccs2)CC1)N1CCC(c2nc3ncccc3[nH]2)CC1 — lower, -26%
- Cc1ccc(N2Cc3c(NC4CCCCC4)ncnc3N(C)CC2=O)cc1 — lower, -23.9%
- O=C(Cc1cccn1-c1ccccc1)N1CCOCC1 — higher, 8.81%
- Cc1ccc(C(=O)N2CCCC(C(=O)NCc3ccccc3)CCNC(=O)CC2)s1 (stereo not drawn) — higher, -11.4%
- COc1ccc(C(=O)N2CCc3nc(C4CC4)nc(-c4ccc(Cl)cc4)c3C2)cc1 — lower, -23.7%
- COc1ccc(-c2nnc3n2CCN(C(=O)c2cccc(OC)c2)C3)cc1 — higher, -1.3%
- COc1ccc(-c2nc(C)nc3c2CN([S+](C)(=O)[O-])CC3)cc1 — higher, 2.07%
- COc1ccc(-c2nc(C3CC3)nc3c2CCN([S+](=O)([O-])c2ccccc2)CC3)cc1 — lower, -25.8%
- CCC(CC)C(=O)N1CCC(N2CCCC(C(=O)NCc3ccccc3)C2)CC1 (stereo not drawn) — higher, -6.43%
- COc1cc(SC)ccc1C(=O)N[C@@H]1C=C(C(=O)N[C@H](Cc2ccccc2)C(N)=O)C[C@@H](O)[C@@H]1O — higher, -6.4%
- CCCC(NC(C)=O)C(=O)Nc1cccc(NC(=O)Cc2ccccc2)c1 (stereo not drawn) — higher, -5.42%
- O=c1[nH]c(C2CCN(Cc3ccc(F)cc3)CC2)nn1Cc1ccccc1 — lower, -21.8%
- COc1ccccc1C(=O)N1CCC2(CCC(=O)N(Cc3ccccc3)CC2)CC1 — higher, 9.71%
- COc1ccccc1C(=O)N1CCC(n2cnnc2C2CC2)CC1 — higher, -2.05%
- OC1CC(c2cc(N3CCC(c4nnc5n4CCCCC5)CC3)ncn2)C1 (stereo not drawn) — higher, 2.4%
- COCCN1C(=O)c2cccn2CC1CNC(=O)c1ccccc1F (stereo not drawn) — higher, 4.36%
- CNC(=O)c1cc[nH]c1C1CCCN(C(=O)Cc2c[nH]c3ccccc23)C1 (stereo not drawn) — higher, 3.91%

For `COc1ccccc1N1CCN(C(=O)Cn2c(N3CCc4ccccc4C3)nc(C)cc2=O)CC1`, the Potency was 35.5 µM (active).
With `Cc1cccc(CN2CCc3ncc(C(=O)NCc4ccccc4)n3CC2)n1` the Potency was 100 µM (active).
For `Cc1ccccc1CN1CCc2ncc(C(=O)NCCOc3ccccc3)n2CC1`, the Potency was 79.4 µM (active).
For `Cc1ccccc1CN1CCCn2nc(C)c(-c3cccnc3N3CCOCC3)c21`, the Potency was 70.8 µM (active).
For `O=C(Nc1cccn2nc(C3CCC3)nc12)c1cccc(F)c1`, the Potency was 39.8 µM (active).
In the case of `O=C(Cc1ccc(F)cc1)N1CCOCC2(CN(Cc3ccccc3)C2)C1`, the Potency is reported as 39.8 µM (active).
In the case of `O=C(NCCOc1ccccc1)c1nc2c(o1)CCN(CC1CCCCC1)CC2`, the Potency is reported as 100 µM (active).
In the case of `CSc1ccc(-c2cccc(CN3CCC(N[S+](=O)([O-])c4cccs4)CC3)c2)cc1`, the Potency is reported as 22.4 µM (active).
With `Cc1noc(C)c1[S+](=O)([O-])NC1CCN(Cc2ccc(-c3ccsc3)cc2)C1` (stereo not drawn) the Potency was 39.8 µM (active).
For `Cc1noc(C)c1[S+](=O)([O-])NC1CCN(Cc2cccc(-c3ccc(F)c(F)c3)c2)CC1`, the Potency was 25.1 µM (active).
For `CC1=C[C@@H](CNC(C)C)[C@H](C(C)C)C[C@H]1Cc1nnc(-c2ccc(C)cc2)o1`, the Potency was 70.8 µM (active).
For `CC1=C[C@@H](CNC(C)C)[C@H](C(C)C)C[C@H]1Cc1nnc(-c2ccc(N(C)C)cc2)o1`, the Potency was 31.6 µM (active).
In the case of `CC1=C[C@@H](CNC2CC2)[C@H](C(C)C)C[C@H]1Cc1nnc(-c2ccc(C)cc2)o1`, the Potency is reported as 50.1 µM (active).
In the case of `N[C@@H]1CCN(Cc2cccc(Oc3ccc(F)cc3)c2)C[C@H]1O`, the Potency is reported as 79.4 µM (active).
For `O=C(c1cccc(O)c1)N1CCNc2cnc(Nc3cccc(F)c3)nc2C1`, the Potency was 100 µM (active).
For `Cc1nnc(-c2cc(-c3ccccc3)ccn2)n1CCc1ccccc1`, the Potency was 89.1 µM (active).
In the case of `COc1ccc(-c2nc(C(C)C)nc3c2CCN([S+](=O)([O-])c2cccc(C(F)(F)F)c2)CC3)cc1`, the Potency is reported as 39.8 µM (active).
With `COc1cccc(C(=O)N2CCc3nc(C(C)C)nc(-c4ccc(Cl)cc4)c3C2)c1` the Potency was 89.1 µM (active).
In the case of `COc1ccccc1C(=O)N1CCC2(CC1)CC(=O)c1ccccc1O2`, the Potency is reported as 112 µM (active).
In the case of `O=C(O)c1cccc(-c2ccccn2)c1`, the Potency is reported as “inactive”.

In the case of `COCCOc1cc(=O)n2c(c1C(=O)NCc1ccccc1)CCOCC2`, the “outcome” value is reported as “inactive”.
In the case of `COc1ccc(CN2CCc3ncc(C(=O)Nc4ccccc4C)n3CC2)cn1`, the “outcome” value is reported as “inactive [at 172 µM]”.
For `CCOCC(=O)N[C@@H]1c2ccccc2C2(CCNCC2)[C@H]1OC`, the “outcome” value was “inactive”.
With `O=C1CCCCC(CNC(=O)c2cccc(F)c2)N1` (stereo not drawn) the “outcome” value was “inactive”.
For `NC(=O)[C@H](Cc1cccs1)NC(=O)[C@@H]1C[C@@H](NC(=O)c2cnccn2)CCN1C(=O)COCC(=O)O`, the “outcome” value was “inactive”.
For `COc1cc(NC(=O)C2Cn3cccc3C(=O)N2)cc(OC)c1` (stereo not drawn), the “outcome” value was “inactive”.
With `Cc1noc(C)c1[S+](=O)([O-])N1CCCC(c2nnc3n2C(C(=O)O)CC3)C1` (stereo not drawn) the “outcome” value was “inactive”.
With `COCCN1C(=O)CS(=O)C12CCN(C(=O)NC1CCCC1)CC2` (stereo not drawn) the “outcome” value was “inactive”.
With `COc1ccc(-c2ccnc(-c3nnc(C)n3C3CCN(C)CC3)c2)cc1OC` the “outcome” value was “inactive [at 172 µM]”.
With `CN(C)[C@@H]1CO[C@H](CNS(=O)(=O)c2ccccc2)[C@H]1O` the “outcome” value was “inactive [at 172 µM]”.

Point of comparison: `COCCNC(=O)CC[C@]12CC[C@](C)(O)C[C@H]1C(C)(C)C[C@@H]2NC(=O)c1ccco1`, “activity change, negative = cytotoxicity” value 1.79% [at 172 µM]. Against it:
- COc1ncc(CN2CCc3ncc(C(=O)Nc4ccccc4)n3CC2)cn1 — higher, 3.76% [at 172 µM]
- COc1ccc(CN2CCc3ncc(C(=O)NCCOc4ccccc4)n3CC2)cn1 — lower, -25.6% [at 172 µM]
- CC1(C(=O)N2CCN(Cc3ccccc3)CC2)CCOCC1 — lower, -6.51% [at 172 µM]
- O=C1N2CCCC2CN1C1CCN(Cc2ccsc2)CC1 (stereo not drawn) — lower, -3.09% [at 172 µM]
- CC(C)CCN1CCc2c(n(Cc3cccnc3)n(-c3ccccc3)c2=O)C1 — higher, 4.31% [at 172 µM]
- CN(Cc1cccc2ccccc12)C1CCc2ccccc21 (stereo not drawn) — higher, 1.89% [at 172 µM]
- CN(C)c1ccc(C(=O)N2CCN3C(=O)N(Cc4ccccc4)C(=O)[C@H]3C2)cc1 — lower, -26.6% [at 172 µM]
- CC(=O)NC[C@@H]1C=C(C)[C@H](CC(=O)N2CCCC2)C[C@H]1C(C)C — higher, 3.61% [at 172 µM]
- CC(C)(C)c1nc(C(=O)N2CCOCC2)n2ccccc12 — lower, -9.1% [at 172 µM]
- COc1ccccc1Nc1ncc2c(n1)CN(C(=O)COc1ccccc1)CCN2 — lower, -45.3% [at 172 µM]
- COCCn1c(C)nnc1-c1cc(-c2cccc(F)c2)ccn1 — lower, -14.4% [at 172 µM]
- O=[N+]([O-])c1cccc(-c2noc([C@@H]3C[C@@H](O)CN3Cc3cccnc3)n2)c1 — lower, -20% [at 172 µM]
